# Test results from PubChem BioAssay (EPA / NIEHS).
# Results filed as inconclusive are left out. Activity calls are given as the source filed them. The calls were made as follows: active = hit-call score of the fitted dose curve at least 0.9, where 1 is the maximum; inconclusive = response in the unintended direction; inactive = score below 0.9.
# Target: mouse Estrogen Receptor alpha (Era), Esr1 (gene 13982) (UniProt P19785)
# Assay: NVS_NR_mERa: NovaScreen (NVS) Nuclear Receptor Binding Assay for mouse Estrogen Receptor alpha (Era) (AID 2283378);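 also: hit means loss of bound radioligand signal relative to DMSO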
# Protocol: NVS_NR_mERa is a biochemical, single-readout assay that uses extracted gene-proteins in a cell-free assay. Measurements were taken 18 hours after chemical dosing in a 96-well plate.NVS_NR_mERa is one of one assay component(s) measured or calculated from the NVS_NR_mERa assay. It is designed to make measurements of radioligand binding, a form of binding reporter, as detected with scintillation counting signals by Filter-based radiodetection technology.Data from the assay component NVS_NR_mERa was analyzed into 1 assay endpoint. This assay endpoint, NVS_NR_mERa, was analyzed in the positive analysis fitting direction relative to DMSO as the negative control and baseline of activity. Using a type of binding reporter, loss-of-signal activity can be used to understand changes in the binding as they relate to the gene Esr1. Furthermore, this assay endpoint can be referred to as a primary readout, because the performed assay has only produced 1 assay endpoint. To generalize the intended target to other relatable targets, this assay endpoint is annotated to the nuclear receptor intended target family, where the subfamily is steroidal.
# Binding assays used specific radioligands (tritiated, iodinated) with non-radioactive competitive displacement ligands in agonist or antagonist protocols (as indicated) and various reference compounds and inhibitors to titrate specific binding to receptors and transporters. Most enzyme assays (CYPs, kinases, phosphatases, proteases, HDACs) used recombinant protein and specific substrates (fluorescence mostly, some colorimetric and radioactive) and inhibitors, followed by a biochemical separation of substrate and product. All assays for the biochemical HTS were initially run in duplicate at a single concentration (10 uM for CYP450 assays and 25 uM for all others). […] Each assay was run with positive and negative controls, and concurrent controls on every plate. The follow-up (secondary) screen tested active chemical-pairs in concentration series, as well as a few additional assays not tested in the primary screen, some selected negative inactives, and several cases re-run in the concentration series for confirmatory purposes.
# mouse Estrogen Receptor alpha (Era), Esr1 (gene 13982), sequence (P19785 whole entry, looked up): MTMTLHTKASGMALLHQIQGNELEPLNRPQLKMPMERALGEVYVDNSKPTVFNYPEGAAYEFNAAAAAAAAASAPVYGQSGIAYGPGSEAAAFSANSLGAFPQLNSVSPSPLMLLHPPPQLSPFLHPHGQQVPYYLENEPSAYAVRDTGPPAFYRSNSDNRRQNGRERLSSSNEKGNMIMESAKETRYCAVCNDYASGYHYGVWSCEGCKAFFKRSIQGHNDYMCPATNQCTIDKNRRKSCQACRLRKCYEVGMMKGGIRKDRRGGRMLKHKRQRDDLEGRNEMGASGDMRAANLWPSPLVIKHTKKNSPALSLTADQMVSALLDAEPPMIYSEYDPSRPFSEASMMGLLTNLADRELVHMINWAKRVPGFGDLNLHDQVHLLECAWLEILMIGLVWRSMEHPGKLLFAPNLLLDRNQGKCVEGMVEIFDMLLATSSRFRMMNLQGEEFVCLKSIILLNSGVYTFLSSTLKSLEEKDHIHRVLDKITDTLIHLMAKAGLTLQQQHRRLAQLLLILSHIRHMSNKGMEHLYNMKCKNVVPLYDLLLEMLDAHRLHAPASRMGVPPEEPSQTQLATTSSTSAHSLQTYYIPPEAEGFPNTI
Compound,outcome,AC50
O=C(CCl)Nc1ccccc1,inactive,–
O=C1c2ccccc2C(=O)C1C(=O)C(c1ccccc1)c1ccc(Cl)cc1 (stereo unspecified),–,1.12 µM (active)
Oc1c(Br)cc(Br)cc1Br,inactive,–
O=S1OC[C@@H]2[C@H](CO1)[C@]1(Cl)C(Cl)=C(Cl)[C@@]2(Cl)C1(Cl)Cl (stereo partly specified),inactive,–
O=C(NC(=O)c1c(F)cccc1F)Nc1cc(Cl)c(Oc2ncc(C(F)(F)F)cc2Cl)c(Cl)c1,inactive,–
CC(C)N(C(=O)CCl)c1ccccc1,–,6.48 µM (active)
CCOCn1c(-c2ccc(Cl)cc2)c(C#N)c(Br)c1C(F)(F)F,inactive,–
CCC[CH2][Sn]([Cl])([Cl])[CH2]CCC,inactive,–
C=CC(=O)[O][Sn]([CH2]CCC)([CH2]CCC)[CH2]CCC,inactive,–
O=S(=O)(Oc1ccc(Cl)cc1)c1ccc(Cl)cc1,inactive,–
Nc1ccc(Br)cc1,inactive,–
O=c1[nH]c2ccccc2n1C1CCN(CCCC(c2ccc(F)cc2)c2ccc(F)cc2)CC1,inactive,–
COC(=O)c1cc(Oc2ccc(Cl)cc2Cl)ccc1[N+](=O)[O-],inactive,–
CC(=Cc1ccccc1)[N+](=O)[O-],inactive,–
CC(C)(C)c1cc([N+](=O)[O-])cc(C(C)(C)C)c1O,inactive,–
CC(O)(CS(=O)(=O)c1ccc(F)cc1)C(=O)Nc1ccc(C#N)c(C(F)(F)F)c1 (stereo unspecified),–,0.026 µM (active)
CC(C)(C1CCC(O)CC1)C1CCC(O)CC1 (stereo unspecified),inactive,–
O=[N+]([O-])c1ccc(Nc2ccccc2)cc1,inactive,–
O=S1(=O)OC(c2cc(Br)c(O)c(Br)c2)(c2cc(Br)c(O)c(Br)c2)c2ccccc21,inactive,–
O=C(Cl)OCCOCCOC(=O)Cl,–,6.49 µM (active)
OCC(c1ccc(Cl)cc1)c1ccc(Cl)cc1,inactive,–
